PubChem BioAssay (NCI)
About 83,000 compounds went through this panel and 20% of them were active in at least one assay; those are over-represented in the sample as a whole.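 Single-concentration screen, 48 h exposure, 96-well plates. Endpoint: percent growth. Below 10 = active.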 Unmarked numbers belong to inactive results. The source made the active and inactive calls.

Legend:
Experiment in all cases: NCI-60 one-dose screen, 48 h (100 = growth as untreated, 0 = no growth, -100 = all killed)
Details in all cases: 10 µM
NCI-H23 lung = system: NCI-H23 lung
NCI-H226 lung = system: NCI-H226 lung
NCI-H322M lung = system: NCI-H322M lung
HOP-62 NSCLC = system: HOP-62 NSCLC
NCI-H460 lung = system: NCI-H460 lung
NCI-H522 lung = system: NCI-H522 lung
A549/ATCC NSCLC = system: A549/ATCC NSCLC
786-0 renal = system: 786-0 renal
COLO 205 colon = system: COLO 205 colon
DU-145 prostate = system: DU-145 prostate
K-562 leukemia = system: K-562 leukemia
MALME-3M melanoma = system: MALME-3M melanoma
MDA-MB-231 breast = system: MDA-MB-231 breast
RXF 393 renal = system: RXF 393 renal
SF-268 CNS = system: SF-268 CNS
SF-295 CNS = system: SF-295 CNS
SF-539 CNS = system: SF-539 CNS
UACC-257 melanoma = system: UACC-257 melanoma
M14 melanoma = system: M14 melanoma
HCT-15 colon = system: HCT-15 colon

| Compound | growth (NCI-H23 lung) | growth (NCI-H226 lung) | growth (NCI-H322M lung) | growth (HOP-62 NSCLC) | growth (NCI-H460 lung) | growth (NCI-H522 lung) | growth (A549/ATCC NSCLC) | growth (786-0 renal) | growth (COLO 205 colon) | growth (DU-145 prostate) | growth (K-562 leukemia) | growth (MALME-3M melanoma) | growth (MDA-MB-231 breast) | growth (RXF 393 renal) | growth (SF-268 CNS) | growth (SF-295 CNS) | growth (SF-539 CNS) | growth (UACC-257 melanoma) | growth (M14 melanoma) | growth (HCT-15 colon) |
| --- | --- | --- | --- | --- | --- | --- | --- | --- | --- | --- | --- | --- | --- | --- | --- | --- | --- | --- | --- | --- |
| COc1ccc(Nc2nc3ccc(NC(=O)NC4CCCCC4)cc3[nH]c2=O)cc1 | 94.1% | 94.5% | 96.1% | 83.9% | 102% | 87.3% | 89.5% | 72.7% | 112% | 107% | 77.1% | 102% | 70.8% | 48.1% | 91.4% | 82.6% | 68.8% | 90.4% | 103% | 83.2% |
| O=C(O)CC(Cl)C(Cl)CC(=O)O (stereo not given) | 102% | 119% | 93.1% | 110% | 101% | 86.3% | 94.6% | 101% | 112% | 106% | 103% | 90.7% | 117% | 127% | 105% | 92.7% | 99.3% | 92.2% | 102% | 99.2% |
| COc1cc(-c2cc(/C=C/C(=O)c3ccc(Cl)c(Cl)c3)[nH]n2)cc(OC)c1OC | 101% | 81.7% | 62.7% | 75.9% | 79.4% | 38% | 88.3% | 69.7% | 78% | 62.4% | 31.9% | 87% | 62.3% | 67.3% | 104% | 141% | 35% | 89.7% | 89.8% | 50.9% |
| O=C(Nc1nc2ccccc2s1)Nc1ccc([N+](=O)[O-])cc1Cl | 36.9% | 103% | 33.3% | 110% | 32.6% | -22.6% (active) | -53.1% (active) | -23.5% (active) | 111% | 87% | 58.8% | 96.4% | 40.1% | -17.7% (active) | 3.97% (active) | 67.8% | -48.5% (active) | -10.6% (active) | 79.7% | 87.2% |
| Cc1ccc(CC#N)cc1C | 110% | 96.1% | 101% | 101% | 99.1% | 98% | 109% | 103% | 111% | 85.4% | 73.8% | 121% | 97.2% | 83.2% | 86.2% | 93% | 87.5% | 127% | 96.9% | 95.4% |
| O=C(C[P+](c1ccccc1)(c1ccccc1)c1ccccc1)C[P+](c1ccccc1)(c1ccccc1)c1ccccc1 | -14.5% (active) | -71.8% (active) | -59.3% (active) | -59.8% (active) | -68.3% (active) | -83.8% (active) | -27.9% (active) | -97.9% (active) | -27.9% (active) | -94% (active) | -34.2% (active) | -86.5% (active) | -71.3% (active) | -70.2% (active) | -86.3% (active) | -72.4% (active) | -98.2% (active) | -82.3% (active) | -75.4% (active) | -77.6% (active) |
| O=C(N/N=C\c1cc(Cl)ccc1[N+](=O)[O-])c1ccco1 | 98.2% | 105% | 126% | 110% | 101% | 97.2% | 90.7% | 95.6% | 139% | 108% | 102% | 125% | 95% | 115% | 99.3% | 108% | 92.4% | 95% | 108% | 97% |
| O=C(Nc1ccc(Cl)c([N+](=O)[O-])c1)Nc1nc2ccccc2s1 | 64.5% | 86.4% | 101% | 90.1% | 82% | 36.1% | 27.2% | 90.3% | 108% | 107% | 74.9% | 67.6% | 86.2% | 113% | 106% | 71% | 83.6% | 91.8% | 88.7% | 92.3% |
| O=C(Nc1cccc(-n2cc(-c3ccncc3)c(-c3ccc(O)c(Cl)c3)n2)c1)Nc1ccc(Cl)c(Cl)c1 | 5.31% (active) | 51.1% | -6.78% (active) | 8.83% (active) | -4.26% (active) | -13.1% (active) | 0.252% (active) | -6.94% (active) | 77.8% | 11.5% | 5.72% (active) | -27% (active) | -44.9% (active) | -26.2% (active) | 10.9% | -40.4% (active) | -19.8% (active) | -42.7% (active) | -50.3% (active) | 14.1% |
| O=C1Nc2ccc(Cl)cc2/C1=C\c1c(-c2ccc(Cl)cc2)nc2sc(C3CC3)nn12 | 67% | 29.7% | 61.3% | -0.353% (active) | 51.4% | 42.9% | 56.4% | 31.8% | 71.9% | 59.2% | 76.1% | 42% | 43.7% | 21.1% | 34% | 41.4% | 8.81% (active) | 63.2% | 74.2% | 77.6% |
| Cc1ccc(C(=O)N2C/C(=C/c3ccccc3)C(=O)/C(=C/c3ccccc3)C2)cc1 | 78.6% | 71.2% | 80.5% | 76.9% | 90% | 69% | 84% | 53.6% | 76.7% | 58.3% | 5.67% (active) | 60.3% | 53.4% | 31.3% | 66.4% | 56.1% | 87.2% | 80.1% | 18.2% | 24.5% |
| CCOC1(OCC)OC(c2ccccc2)=C(C#N)C(/C=C\c2ccccc2)C1(OCC)OCC (stereo not given) | 82.4% | 81.2% | 84.3% | 91.5% | 81.8% | 82.3% | 82.5% | 87.4% | 88.9% | 89.7% | 73.3% | 73.7% | 85.1% | 60.1% | 79.8% | 94.1% | 100% | 81% | 78% | 81.7% |
| O=C(Nc1cccc(-n2cc(-c3ccncc3)c(-c3ccc(O)c(Cl)c3)n2)c1)c1ccc(Cl)c(Cl)c1 | 78.5% | 80.6% | 77.3% | 67.7% | 20.8% | 41.5% | 41.2% | 55.3% | 102% | 80.5% | 30.1% | 29.5% | -19.9% (active) | 16% | 74.1% | 13.9% | 35.8% | 10.8% | 29.2% | 24% |
| COc1ccc(-c2ccc(-c3ccc(C(=N)N)cn3)o2)cc1 | 85.1% | 78.7% | 77.6% | 72.1% | 82.2% | 76.6% | 69.5% | 91.3% | -41.2% (active) | 88.6% | 24.7% | 39.4% | 47.4% | 85.7% | 81.2% | 68.7% | 79.7% | 62.8% | 75.3% | 59.8% |
